Pol eta inh – blocks human DNA polymerase eta activity; hit rate 1.2% among 390,000; recombinant Pol eta, fluorescent DNA replication assay; Potency, µM (highest dose often 114 µM), inactives show at the top dose activity change, negative = inhibition, actives largely listed as inhibitors; note: % is set by controls: 0 for no effect and ±100 for the full control effect
Target sequence (Q9Y253 whole entry, looked up): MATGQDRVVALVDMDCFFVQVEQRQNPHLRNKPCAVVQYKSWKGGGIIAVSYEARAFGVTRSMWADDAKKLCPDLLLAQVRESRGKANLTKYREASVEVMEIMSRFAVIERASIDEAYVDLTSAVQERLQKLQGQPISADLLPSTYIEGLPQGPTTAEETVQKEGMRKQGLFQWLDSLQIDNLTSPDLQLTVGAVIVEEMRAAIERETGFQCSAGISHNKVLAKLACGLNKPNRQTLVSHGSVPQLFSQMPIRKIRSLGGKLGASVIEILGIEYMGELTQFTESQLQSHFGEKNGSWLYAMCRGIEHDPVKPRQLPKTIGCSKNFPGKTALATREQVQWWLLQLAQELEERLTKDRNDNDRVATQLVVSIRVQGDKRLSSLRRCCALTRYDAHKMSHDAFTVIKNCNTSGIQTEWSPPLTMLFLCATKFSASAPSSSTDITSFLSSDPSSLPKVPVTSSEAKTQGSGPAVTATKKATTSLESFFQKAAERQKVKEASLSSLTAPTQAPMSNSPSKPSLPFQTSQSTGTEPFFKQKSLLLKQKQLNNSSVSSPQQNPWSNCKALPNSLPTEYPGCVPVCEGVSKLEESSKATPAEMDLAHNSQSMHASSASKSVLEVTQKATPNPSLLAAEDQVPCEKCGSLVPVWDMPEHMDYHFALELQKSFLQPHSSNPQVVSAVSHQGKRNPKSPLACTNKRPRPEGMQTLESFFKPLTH
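Pol eta (10 nM) was preincubated with compounds for 15 min at room temperature, after which fluorescent replication substrate (50 nM final) was added to start the reaction. Fluorescence was read kinetically at 0 and 10 min.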
POLK inh – inhibitors of human DNA polymerase kappa | hit rate 0.53% among 400,000 | Q9UBT6 | purified Pol kappa, fluorescent DNA synthesis assay, 10 min | Potency, µM (highest dose often 107 µM), without a hit: top-dose activity, negative = inhibition, hits mostly inhibitors | AID 588579; note: % is set by controls: 0 for no effect and ±100 for the full control effect
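50 nM final substrate added after 15 min RT preincubation of 10 nM Pol kappa with compound; fluorescence read at 0 and 10 min.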
Pol beta inh – blocks human DNA polymerase beta activity; Potency, µM (titrated, usually from 114 µM), for the others: top-dose activity change, negative = inhibition, actives largely listed as inhibitors; hit rate 1.3% among 340,000; Pol beta primer extension/strand displacement, fluorescence kinetic; AID 485314; P06746; note: % is set by controls: 0 for no effect and ±100 for the full control effect
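Curves were derived by four-parameter Hill fits of normalized qHTS data. The kinetic fluorescent primer-extension read was taken at 0 and 10 min after 50 nM substrate, following a 15 min room-temperature preincubation of 10 nM enzyme with compounds.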
POLI inh – inhibitors of human DNA polymerase iota; AID 588590; Q9UNA4; Pol iota fluorescent replication assay, 10 min; hit rate 1% among 390,000; Potency, µM (doses to about 115 µM), for inactives: at the highest dose activity, negative = inhibition, hits mostly inhibitors
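Pol iota at 10 nM preincubated 15 min with compounds at room temperature; reaction started with fluorescent substrate, 50 nM final. Fluorescence read kinetically at 0 and 10 min; buffer-only wells as negative control.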
TDP1 inh – blocks human tyrosyl-DNA phosphodiesterase 1; recombinant TDP1, AlphaScreen DNA substrate cleavage; Potency, µM (titrated, usually from 130 µM), inactives show at the top dose activity change, negative = inhibition, hits mostly inhibitors; hit rate 0.28% among 350,000; AID 485290; note: % is set by controls: 0 for no effect and ±100 for the full control effect; nearly all actives have a fitted effect of over 40% in size
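Signal: AlphaScreen proximity between streptavidin donor and anti-FITC acceptor beads on intact substrate. Reaction: Tdp1 1 nM, substrate 15 nM final, 5 min RT after 15 min compound preincubation.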
* = called active by the depositor; ? = inconclusive; / = not tested or not shown; ! = a repeat was not active; [ ] = another dose, or the depositor's remark. A selection: hits, their analogues and other compounds. The true share with any hit is near 2.4%. Calls come from the whole dose curve; as a rule, active = well fitted curve in the direction sought with a large enough effect; inconclusive = small, poorly fitted or top-dose-only effect, or another doubt; inactive = no such curve, though single readings can be large; an effect the other way counts as inactive or inconclusive. Potency is the fitted concentration of half-maximal effect.

SMILES	Pol eta inh	POLK inh	Pol beta inh	POLI inh	TDP1 inh
COc1ccc(CC(=O)OCC(=O)Nc2ccc(Cl)cc2C)cc1	-12%	-15%	/	55%	0%
COc1ccc(CNC(=O)c2nn(-c3ccccc3C)nc2CO)cc1	-12%	-2%	5%	29%	-2%
CC(C)c1ccc(CN(C(=O)/C=C/c2ccco2)C2CCS(=O)(=O)C2)cc1 (centres undefined)	?	-24%	?	?	1%
O=C(O)Cc1ccc(C(=O)c2ccccc2)s1	1%	-22%	0%	-10%	3%
S=c1[nH]nc(-c2ccccn2)n1/N=C/c1ccc(Br)s1	-12%	-4%	18%	17%	-6%
CC(NS(=O)(=O)c1ccccc1)C(=O)NC1CCCC1 (centres undefined)	79µM*	-9%	?	-22%	-7%
COc1ccc([C@H]2Cc3cc(O)cc(O)c3C(=O)O2)cc1O	-5%	-7%	/	?	1%
O=C(COc1ccccc1)Nc1ccccc1F	-7%	4%	-3%	20%	/
COc1ccc(N2Cc3cccc(C(=O)O)c3C2=O)cc1	4µM*	?	7.1µM*	?	8.9µM*
Cc1ccc2c(c1)N(C)/C(=C/c1cccc[n+]1C)S2	-8%	-18%	?	?	/
O=[N+]([O-])c1c(Nc2ccccc2O)cc(Cl)c2nonc12	45µM*	-2%	18µM*	11µM*	/
COc1ccc2[nH]c3c4c(ccc3c2c1)C(=O)C=CC4=O	?	-24%	-5%	32µM*	5%
CC(C)Nc1nnc(SCC(=O)Nc2sccc2C#N)s1	32µM*	-34%	/	?	-4%
O=c1c(O)c(-c2ccc(O)c(O)c2)oc2c(OC3OC(CO)C(O)C(O)C3O)c(O)cc(O)c12 (centres undefined)	/	3.2µM*	/	/	9%[56.1 µM]
CC(=O)Oc1cc(OC(C)=O)c2c(c1)OC(c1ccc(OC(C)=O)c(OC(C)=O)c1)C(OC(C)=O)C2 (centres undefined)	/	-8%[60.1 µM]	/	/	12%[56.1 µM]
O=C1c2cccc3c(Cl)ccc(c23)C(=O)N1O	-21%	-12%	?	?	22µM*
CCN(CC)c1ccc(NS(=O)(=O)c2cc3[nH]c(=O)c(=O)[nH]c3cc2C)c(C)c1	-24%	?	50µM*	?	-9%
Cc1cc(-c2nnc(SCC(=O)c3ccc(F)cc3)o2)no1	-10%	-15%	-5%	75%	-2%
COc1ccc(-c2nnc(Nc3nc4c(OC)cccc4s3)o2)cc1	79µM*	35µM*	32µM*	?	-8%
O=C(CCl)N(Cc1cc(=O)[nH]c2ccccc12)c1ccccc1	50µM*	-3%	29%	?	/
CCc1nc2nc(C)cc(Nc3ccc(Br)cc3F)n2n1	-13%	13%	12%	23%	5%
Cc1ccc(NC2=C(N3CCOCC3)C(=O)c3ccccc3C2=O)cc1	-3%	-16%	14µM*	8.9µM*	5%
COc1ccc(CCNC(=O)CSc2ccsc2[N+](=O)[O-])cc1OC	-8%	-3%[60.1 µM]	?	-8%	0%
CN(C1=C(NC(=O)c2ccccc2)C(=O)c2ccccc2C1=O)C1CCS(=O)(=O)C1 (centres undefined)	79µM*	6%[60.1 µM]	?	7.9µM*	3%
Cc1ccc(S(=O)(=O)NN2C(=O)/C(=C/c3ccc(C(=O)O)cc3)SC2=S)cc1	-23%	?	16%	13µM*	/
SMILES	Pol eta inh	POLK inh	Pol beta inh	POLI inh	TDP1 inh
Cc1ccccc1NS(=O)(=O)c1ccc2[nH]cc(C(=O)N(C)Cc3ccco3)c(=O)c2c1	8.9µM*	?	20µM*	?	/
CC[N+](CC)(CC)c1ccc(/C=C/c2ccnc3ccccc23)cc1	/	45µM*	/	?	/
c1ccc(CNc2c3ccccc3nc3ccccc23)cc1	?	-27%	?	?	/
C=C(C)C1CC=C(C)/C(=N/NC(=O)CNc2ccc(OCC)cc2)C1 (centres undefined)	-3%	0%	-2%	89µM*	10%
Cc1ccc2c(c1)sc[n+]2Cc1ccccc1	-10%	-13%	22%	45µM*	5%
CCS(=O)(=O)N1Cc2ccccc2CC1C(=O)NCCc1ccccc1 (centres undefined)	-14%	-7%	50µM*	?	/
COc1ccc(OC)c(NC(=O)CCc2c(C)nc3c(c(C)nn3C(C)(C)C)c2C)c1	-13%	0%	-29%	23%	5%
Cc1ccc(NS(=O)(=O)c2ccc3c(c2)CC(=O)N3C)cc1C	/	/	/	/	1%
O=Nc1ccc(/C=C/c2ccnc3ccccc23)cc1	/	-2%	/	6%	/
CS(=O)(=O)c1ccc2nc(NC(=O)c3ccccc3)sc2c1	-15%	-2%	-1%	112%	/
C=CCSc1nnc2nc3c(nn12)c1cc(C)ccc1n3CC=C	?	2%	25µM*	?	2%
CCC1CCCCN1C(=O)Cn1c(=O)n(CCCCCC(=O)NCc2ccccc2Cl)c(=O)c2sccc21 (centres undefined)	-2%	-19%	-26%	-14%	5%
Cc1ccc(N(Cc2cccs2)C(=O)C(C)Oc2ccc(Cl)c(C)c2)cc1 (centres undefined)	-24%	?	4%	?	?
Cc1ccc(S(=O)(=O)N2[C@@H](c3ccc(Cl)cc3)C(C(=O)O)=CC[C@H]2c2cccc(Cl)c2)cc1	-16%	-2%	/	4%	1%
Cc1occc1C(=O)N1CCN(c2ccc([N+](=O)[O-])cc2)CC1	-1%	-5%	40µM*	?	5%
Cc1cccc(-c2nc3cc(NC(=O)c4ccc(OCC(C)C)cc4)ccc3o2)c1	-14%	-17%	-1%	-7%	-3%[12.3 µM]
O=C(Nc1ccc(S(=O)(=O)N2CCOCC2)cc1)c1ccc(=O)[nH]c1	-2%	-28%	13µM*	?	0%
COc1ccc(NC(=O)CSc2nc(O)cc(=O)n2-c2ccccc2)cc1	-9%	-22%	?	79µM*	4%
CCOC(=O)c1[nH]c(C)c(CCC(=O)Nc2cc(Cl)c(OC)cc2OC)c1C	-12%	-9%[60.1 µM]	11%	-8%	8%
CCCCNc1nc2c(S(=O)(=O)c3ccc(Br)cc3)nnn2c2ccsc12	3%	-1%	30%	3%	3%
CC(=O)NC1C(=O)N(CCN2CCOCC2)c2ccc(C)cc21 (centres undefined)	25µM*	-10%	?	-14%	/
COc1ccc(-c2ccc3c(c2)S(=O)(=O)c2cccc(C(=O)NCc4cc(C)oc4C(F)(F)F)c2C3=O)cc1OC	11µM*	?	/	?	-7%
COc1ccc2ccc3c(c2c1)N=CC1(O3)N(C)c2ccccc2C1(C)C (centres undefined)	-18%	-10%	?	5µM*	10%
O=C(Cc1ccc(S(=O)(=O)N2CCCCC2)s1)Nc1cccc2ccccc12	-12%	-17%	7%	21%	8%
COc1ccc(C2C(C(=O)/C=C/c3ccco3)=C(O)C(=O)N2CCN2CCOCC2)cc1 (centres undefined)	-28%	-24%	?	20µM*	/
Cc1ccccc1NC(=O)Cn1c(O)c(N=NC(=O)c2ccccc2O)c2ccccc21	?	?	10µM*	?	0%
CCOc1ccc(-c2csc(/C(C#N)=C\c3ccc(O)c([N+](=O)[O-])c3)n2)cc1	22µM*	3%	28µM*	?	5%
COc1ccc(CCNC(=O)CSc2cn(CCNC(=O)c3ccccc3F)c3ccccc23)cc1OC	-4%	5%	9%	0%	10%
Cc1ccccc1NC(=O)N1CCc2cc(S(=O)(=O)N3CCC(C)CC3)ccc21	/	-4%	6%	12%	5%
